In assay [1] the target is Protein kinase C gamma type (Homo sapiens) (UniProt P05129). The note with it: at 1 µM.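 Further: each value is an averaged percent inhibition of the enzyme.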
Assay [2] addresses T1, Protein kinase C iota type (Homo sapiens) (UniProt P41743).
T1 sequence (whole entry): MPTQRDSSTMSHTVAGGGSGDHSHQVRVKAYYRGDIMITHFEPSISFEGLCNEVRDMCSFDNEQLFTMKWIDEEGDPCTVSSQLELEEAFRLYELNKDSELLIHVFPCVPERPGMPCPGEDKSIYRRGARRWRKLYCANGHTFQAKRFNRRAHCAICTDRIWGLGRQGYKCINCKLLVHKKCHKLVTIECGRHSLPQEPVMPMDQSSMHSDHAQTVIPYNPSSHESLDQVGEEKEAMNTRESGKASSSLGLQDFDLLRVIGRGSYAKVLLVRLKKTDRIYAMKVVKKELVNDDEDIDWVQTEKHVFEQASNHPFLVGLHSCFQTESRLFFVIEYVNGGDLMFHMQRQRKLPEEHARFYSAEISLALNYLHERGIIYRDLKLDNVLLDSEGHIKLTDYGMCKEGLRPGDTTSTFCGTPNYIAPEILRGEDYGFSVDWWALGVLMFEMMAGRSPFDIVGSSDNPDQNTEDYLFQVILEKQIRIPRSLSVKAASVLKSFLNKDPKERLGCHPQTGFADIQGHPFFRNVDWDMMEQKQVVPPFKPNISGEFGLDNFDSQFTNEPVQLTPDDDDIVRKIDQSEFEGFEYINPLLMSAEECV
Conditions: at 0.1 µM.

For assay [3], the target named is T1, Protein kinase C iota type (Homo sapiens). The note with it: at 1 µM.
Assay [4] concerns the target Protein kinase C theta type (Homo sapiens) (UniProt Q04759). The note with it: at 0.1 µM.
Assay [5] has the same target. Conditions: at 1 µM.
The target in assay [6] is Protein kinase C beta type (Homo sapiens) (UniProt P05771). Conditions: at 0.1 µM.
Protein kinase C beta type (Homo sapiens), sequence (P05771 2-671 limits assumed): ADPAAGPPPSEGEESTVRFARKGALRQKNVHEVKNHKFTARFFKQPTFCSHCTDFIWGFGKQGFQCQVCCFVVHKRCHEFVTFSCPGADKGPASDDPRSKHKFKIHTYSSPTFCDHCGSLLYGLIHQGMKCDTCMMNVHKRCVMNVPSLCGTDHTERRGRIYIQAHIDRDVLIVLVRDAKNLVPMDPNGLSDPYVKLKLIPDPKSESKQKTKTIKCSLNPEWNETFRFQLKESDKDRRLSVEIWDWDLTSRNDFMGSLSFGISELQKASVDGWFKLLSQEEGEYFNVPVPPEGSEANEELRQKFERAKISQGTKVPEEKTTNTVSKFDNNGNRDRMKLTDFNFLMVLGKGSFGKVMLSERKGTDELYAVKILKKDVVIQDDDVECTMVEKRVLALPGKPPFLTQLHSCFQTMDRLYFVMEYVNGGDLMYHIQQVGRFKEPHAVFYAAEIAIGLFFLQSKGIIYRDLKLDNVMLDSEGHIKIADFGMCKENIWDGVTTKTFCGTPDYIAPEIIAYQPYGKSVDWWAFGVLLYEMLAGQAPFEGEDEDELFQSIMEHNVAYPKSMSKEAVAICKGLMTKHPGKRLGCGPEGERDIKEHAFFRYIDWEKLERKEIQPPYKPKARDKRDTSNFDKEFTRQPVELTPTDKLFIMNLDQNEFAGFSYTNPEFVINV
Assay [7] has the same target. Conditions: at 1 µM.
For assay [8], the target named is T2, Serine/threonine-protein kinase D1 (Homo sapiens) (UniProt Q15139).
T2 sequence (whole entry): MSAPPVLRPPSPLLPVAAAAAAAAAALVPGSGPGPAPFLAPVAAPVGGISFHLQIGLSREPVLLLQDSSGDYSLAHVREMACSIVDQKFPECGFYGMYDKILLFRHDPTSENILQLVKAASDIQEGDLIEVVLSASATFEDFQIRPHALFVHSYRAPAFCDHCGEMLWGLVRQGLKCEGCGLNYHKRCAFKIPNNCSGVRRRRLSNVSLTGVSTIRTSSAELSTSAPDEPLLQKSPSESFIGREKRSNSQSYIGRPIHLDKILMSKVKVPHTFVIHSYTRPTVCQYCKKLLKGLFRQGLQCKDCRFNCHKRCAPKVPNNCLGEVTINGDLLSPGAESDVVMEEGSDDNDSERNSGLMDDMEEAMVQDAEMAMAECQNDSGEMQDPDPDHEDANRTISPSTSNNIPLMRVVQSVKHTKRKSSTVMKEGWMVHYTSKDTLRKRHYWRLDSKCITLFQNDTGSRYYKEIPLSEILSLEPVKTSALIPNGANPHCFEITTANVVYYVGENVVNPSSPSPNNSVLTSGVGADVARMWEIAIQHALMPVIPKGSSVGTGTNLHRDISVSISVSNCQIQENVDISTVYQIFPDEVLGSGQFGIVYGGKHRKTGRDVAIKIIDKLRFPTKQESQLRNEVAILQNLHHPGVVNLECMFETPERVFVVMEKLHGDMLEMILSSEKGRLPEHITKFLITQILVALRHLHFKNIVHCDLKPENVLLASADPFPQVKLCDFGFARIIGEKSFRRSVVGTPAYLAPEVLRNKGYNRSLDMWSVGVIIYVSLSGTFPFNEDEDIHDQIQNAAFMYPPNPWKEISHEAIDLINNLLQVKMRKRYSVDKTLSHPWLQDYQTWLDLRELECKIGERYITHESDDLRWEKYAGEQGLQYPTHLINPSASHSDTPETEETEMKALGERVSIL
Conditions: at 0.1 µM.

In assay [9] the target is T2, Serine/threonine-protein kinase D1 (Homo sapiens). The note with it: at 1 µM.
The target in assay [10] is T3, Serine/threonine-protein kinase D2 (Homo sapiens) (UniProt Q9BZL6).
T3 sequence (whole entry): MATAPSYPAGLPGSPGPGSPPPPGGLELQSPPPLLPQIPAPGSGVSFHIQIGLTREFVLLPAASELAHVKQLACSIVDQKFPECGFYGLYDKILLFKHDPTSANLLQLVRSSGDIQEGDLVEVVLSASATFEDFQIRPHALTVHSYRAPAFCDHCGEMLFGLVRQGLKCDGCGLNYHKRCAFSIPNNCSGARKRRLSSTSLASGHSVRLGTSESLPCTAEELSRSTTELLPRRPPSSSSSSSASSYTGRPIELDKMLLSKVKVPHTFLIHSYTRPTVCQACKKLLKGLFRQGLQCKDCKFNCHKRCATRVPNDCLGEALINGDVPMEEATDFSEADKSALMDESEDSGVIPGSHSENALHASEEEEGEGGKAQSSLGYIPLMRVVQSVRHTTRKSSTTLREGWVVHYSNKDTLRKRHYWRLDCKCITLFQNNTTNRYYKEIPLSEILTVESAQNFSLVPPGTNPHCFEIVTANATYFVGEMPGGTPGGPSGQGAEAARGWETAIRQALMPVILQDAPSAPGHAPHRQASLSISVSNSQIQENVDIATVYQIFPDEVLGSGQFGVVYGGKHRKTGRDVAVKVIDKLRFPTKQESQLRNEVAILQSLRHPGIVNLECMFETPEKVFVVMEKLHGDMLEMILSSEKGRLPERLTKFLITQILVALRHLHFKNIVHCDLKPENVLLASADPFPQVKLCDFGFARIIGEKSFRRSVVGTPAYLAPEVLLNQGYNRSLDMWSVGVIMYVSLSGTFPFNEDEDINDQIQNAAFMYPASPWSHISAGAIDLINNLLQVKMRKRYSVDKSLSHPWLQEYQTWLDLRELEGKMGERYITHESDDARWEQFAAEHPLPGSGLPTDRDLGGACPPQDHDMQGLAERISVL
Conditions: at 0.1 µM.

In assay [11] the target is T3, Serine/threonine-protein kinase D2 (Homo sapiens). Conditions: at 1 µM.
The target of assay [12] is T4, Serine/threonine-protein kinase D3 (Homo sapiens) (UniProt O94806).
T4 sequence (whole entry): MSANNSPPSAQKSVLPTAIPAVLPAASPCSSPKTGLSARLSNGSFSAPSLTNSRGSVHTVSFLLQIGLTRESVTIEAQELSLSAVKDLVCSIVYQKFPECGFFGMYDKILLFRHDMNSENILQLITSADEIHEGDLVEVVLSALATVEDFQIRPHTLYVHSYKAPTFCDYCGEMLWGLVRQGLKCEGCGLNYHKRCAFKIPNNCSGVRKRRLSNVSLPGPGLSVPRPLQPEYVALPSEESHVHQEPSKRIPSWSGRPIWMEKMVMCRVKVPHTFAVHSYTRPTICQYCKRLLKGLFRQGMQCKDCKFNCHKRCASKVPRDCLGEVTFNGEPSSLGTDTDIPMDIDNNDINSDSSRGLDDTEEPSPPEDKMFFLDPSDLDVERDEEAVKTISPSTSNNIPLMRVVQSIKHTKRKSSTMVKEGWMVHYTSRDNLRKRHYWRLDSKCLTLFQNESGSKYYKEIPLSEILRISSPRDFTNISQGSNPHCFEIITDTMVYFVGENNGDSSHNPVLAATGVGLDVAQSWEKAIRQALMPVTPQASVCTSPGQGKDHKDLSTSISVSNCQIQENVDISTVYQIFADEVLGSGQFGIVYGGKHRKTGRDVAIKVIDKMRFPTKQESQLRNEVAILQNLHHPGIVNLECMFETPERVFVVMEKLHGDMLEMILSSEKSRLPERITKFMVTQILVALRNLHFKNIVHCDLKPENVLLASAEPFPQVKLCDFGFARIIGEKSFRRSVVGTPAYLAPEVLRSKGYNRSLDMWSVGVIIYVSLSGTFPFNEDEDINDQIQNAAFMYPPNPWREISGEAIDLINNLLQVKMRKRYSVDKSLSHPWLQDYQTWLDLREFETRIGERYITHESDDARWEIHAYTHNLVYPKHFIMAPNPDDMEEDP
Conditions: at 0.1 µM.

The target of assay [13] is T4, Serine/threonine-protein kinase D3 (Homo sapiens). Conditions: at 1 µM.
Assay [14] deals with T5, cGMP-dependent protein kinase 1 (Homo sapiens) (UniProt Q13976).
T5 sequence (whole entry): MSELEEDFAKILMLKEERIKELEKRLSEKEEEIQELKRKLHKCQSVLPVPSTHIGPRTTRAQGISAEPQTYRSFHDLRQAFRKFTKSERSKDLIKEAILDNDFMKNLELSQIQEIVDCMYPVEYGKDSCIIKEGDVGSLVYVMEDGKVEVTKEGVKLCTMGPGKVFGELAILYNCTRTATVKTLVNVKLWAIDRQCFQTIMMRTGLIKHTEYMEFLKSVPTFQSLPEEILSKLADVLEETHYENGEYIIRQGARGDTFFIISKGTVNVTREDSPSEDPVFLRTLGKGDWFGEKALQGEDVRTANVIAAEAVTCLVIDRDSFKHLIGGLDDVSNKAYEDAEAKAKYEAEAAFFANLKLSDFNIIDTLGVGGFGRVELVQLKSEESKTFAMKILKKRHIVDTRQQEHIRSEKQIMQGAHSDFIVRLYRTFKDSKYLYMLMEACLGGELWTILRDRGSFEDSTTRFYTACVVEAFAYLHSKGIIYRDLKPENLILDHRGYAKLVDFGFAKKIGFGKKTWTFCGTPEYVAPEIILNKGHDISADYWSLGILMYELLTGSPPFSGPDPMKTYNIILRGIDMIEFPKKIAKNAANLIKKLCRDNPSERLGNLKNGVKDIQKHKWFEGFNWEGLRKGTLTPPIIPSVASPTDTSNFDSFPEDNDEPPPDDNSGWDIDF
Conditions: at 0.1 µM.

The target in assay [15] is T5, cGMP-dependent protein kinase 1 (Homo sapiens). The note with it: at 1 µM.
Assay [16] deals with T6, cGMP-dependent protein kinase 2 (Homo sapiens) (UniProt Q13237).
T6 sequence (whole entry): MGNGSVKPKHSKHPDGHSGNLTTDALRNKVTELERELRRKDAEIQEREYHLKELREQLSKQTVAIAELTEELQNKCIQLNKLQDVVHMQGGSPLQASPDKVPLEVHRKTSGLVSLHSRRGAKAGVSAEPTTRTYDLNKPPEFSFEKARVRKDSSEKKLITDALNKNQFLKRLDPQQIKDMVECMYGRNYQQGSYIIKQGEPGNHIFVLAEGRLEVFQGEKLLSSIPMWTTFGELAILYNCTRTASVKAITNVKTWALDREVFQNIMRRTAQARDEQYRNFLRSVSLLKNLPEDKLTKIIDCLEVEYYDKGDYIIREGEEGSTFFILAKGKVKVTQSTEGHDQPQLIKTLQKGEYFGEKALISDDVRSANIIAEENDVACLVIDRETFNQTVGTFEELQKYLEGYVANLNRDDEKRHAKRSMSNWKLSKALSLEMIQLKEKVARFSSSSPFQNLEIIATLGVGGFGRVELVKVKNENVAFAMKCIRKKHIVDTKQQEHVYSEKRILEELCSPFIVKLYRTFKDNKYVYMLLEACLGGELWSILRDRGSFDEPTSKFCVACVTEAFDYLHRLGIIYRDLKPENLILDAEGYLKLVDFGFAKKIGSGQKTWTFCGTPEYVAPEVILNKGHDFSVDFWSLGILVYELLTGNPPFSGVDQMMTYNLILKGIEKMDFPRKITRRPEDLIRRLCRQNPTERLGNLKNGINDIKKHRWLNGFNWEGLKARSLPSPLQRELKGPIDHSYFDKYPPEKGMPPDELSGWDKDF
The note with it: at 0.1 µM.

For assay [17], the target named is T6, cGMP-dependent protein kinase 2 (Homo sapiens). Conditions: at 1 µM.
Assay [18] concerns the target T7, cAMP-dependent protein kinase catalytic subunit PRKX (Homo sapiens) (UniProt P51817).
T7 sequence (whole entry): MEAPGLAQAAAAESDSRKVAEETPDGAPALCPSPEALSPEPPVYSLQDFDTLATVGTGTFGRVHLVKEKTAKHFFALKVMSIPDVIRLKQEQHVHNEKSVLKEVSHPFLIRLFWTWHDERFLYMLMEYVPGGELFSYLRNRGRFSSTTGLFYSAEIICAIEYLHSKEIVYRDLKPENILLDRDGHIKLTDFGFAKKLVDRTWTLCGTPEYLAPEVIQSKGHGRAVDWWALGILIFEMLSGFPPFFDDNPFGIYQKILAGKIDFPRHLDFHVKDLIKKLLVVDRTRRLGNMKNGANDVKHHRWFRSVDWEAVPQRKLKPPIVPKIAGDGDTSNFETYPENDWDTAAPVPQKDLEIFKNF
Conditions: at 0.1 µM.

Assay [19] has as its target T7, cAMP-dependent protein kinase catalytic subunit PRKX (Homo sapiens). Conditions: at 1 µM.
In assay [20] the target is Rho-associated protein kinase 1 (Homo sapiens) (UniProt Q13464). The note with it: at 0.1 µM.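 Further: values are mean percent inhibition of ROCK1.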
Rho-associated protein kinase 1 (Homo sapiens), sequence (Q13464 2-1354 limits assumed): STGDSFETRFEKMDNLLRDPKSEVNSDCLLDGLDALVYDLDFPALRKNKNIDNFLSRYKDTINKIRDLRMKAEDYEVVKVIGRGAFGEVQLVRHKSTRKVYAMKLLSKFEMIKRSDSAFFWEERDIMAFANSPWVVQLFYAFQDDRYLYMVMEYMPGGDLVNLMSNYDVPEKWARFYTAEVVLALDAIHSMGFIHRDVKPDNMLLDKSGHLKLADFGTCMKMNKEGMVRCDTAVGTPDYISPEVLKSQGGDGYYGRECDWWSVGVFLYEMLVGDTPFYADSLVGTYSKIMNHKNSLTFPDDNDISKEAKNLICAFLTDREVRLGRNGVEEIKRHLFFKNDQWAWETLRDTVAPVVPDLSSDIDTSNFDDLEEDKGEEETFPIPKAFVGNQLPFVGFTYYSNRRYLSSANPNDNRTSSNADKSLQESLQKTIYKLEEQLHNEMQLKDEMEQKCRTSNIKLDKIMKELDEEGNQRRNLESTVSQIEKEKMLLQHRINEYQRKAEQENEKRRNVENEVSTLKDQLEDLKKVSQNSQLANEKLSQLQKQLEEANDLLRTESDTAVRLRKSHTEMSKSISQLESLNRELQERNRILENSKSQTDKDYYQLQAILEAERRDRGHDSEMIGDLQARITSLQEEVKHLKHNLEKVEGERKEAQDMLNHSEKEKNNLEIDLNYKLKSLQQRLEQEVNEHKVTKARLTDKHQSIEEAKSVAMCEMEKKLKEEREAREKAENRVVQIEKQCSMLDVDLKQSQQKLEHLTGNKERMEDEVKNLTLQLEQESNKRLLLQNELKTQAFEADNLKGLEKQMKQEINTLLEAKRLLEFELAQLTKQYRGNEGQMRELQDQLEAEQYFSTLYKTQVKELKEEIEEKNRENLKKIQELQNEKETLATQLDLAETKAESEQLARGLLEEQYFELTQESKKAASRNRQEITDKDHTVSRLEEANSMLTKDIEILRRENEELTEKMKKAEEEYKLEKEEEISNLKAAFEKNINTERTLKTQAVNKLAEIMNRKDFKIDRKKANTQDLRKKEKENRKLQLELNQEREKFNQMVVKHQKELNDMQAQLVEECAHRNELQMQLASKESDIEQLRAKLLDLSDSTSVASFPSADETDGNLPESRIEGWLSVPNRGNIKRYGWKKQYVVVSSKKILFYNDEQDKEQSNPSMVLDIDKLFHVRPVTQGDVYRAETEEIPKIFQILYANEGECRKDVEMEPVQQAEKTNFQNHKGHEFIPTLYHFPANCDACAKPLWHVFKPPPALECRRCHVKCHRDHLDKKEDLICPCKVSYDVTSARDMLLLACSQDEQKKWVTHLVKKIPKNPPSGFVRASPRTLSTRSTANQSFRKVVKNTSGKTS

Protein kinase C theta type (Homo sapiens), sequence (Q04759 whole entry, looked up): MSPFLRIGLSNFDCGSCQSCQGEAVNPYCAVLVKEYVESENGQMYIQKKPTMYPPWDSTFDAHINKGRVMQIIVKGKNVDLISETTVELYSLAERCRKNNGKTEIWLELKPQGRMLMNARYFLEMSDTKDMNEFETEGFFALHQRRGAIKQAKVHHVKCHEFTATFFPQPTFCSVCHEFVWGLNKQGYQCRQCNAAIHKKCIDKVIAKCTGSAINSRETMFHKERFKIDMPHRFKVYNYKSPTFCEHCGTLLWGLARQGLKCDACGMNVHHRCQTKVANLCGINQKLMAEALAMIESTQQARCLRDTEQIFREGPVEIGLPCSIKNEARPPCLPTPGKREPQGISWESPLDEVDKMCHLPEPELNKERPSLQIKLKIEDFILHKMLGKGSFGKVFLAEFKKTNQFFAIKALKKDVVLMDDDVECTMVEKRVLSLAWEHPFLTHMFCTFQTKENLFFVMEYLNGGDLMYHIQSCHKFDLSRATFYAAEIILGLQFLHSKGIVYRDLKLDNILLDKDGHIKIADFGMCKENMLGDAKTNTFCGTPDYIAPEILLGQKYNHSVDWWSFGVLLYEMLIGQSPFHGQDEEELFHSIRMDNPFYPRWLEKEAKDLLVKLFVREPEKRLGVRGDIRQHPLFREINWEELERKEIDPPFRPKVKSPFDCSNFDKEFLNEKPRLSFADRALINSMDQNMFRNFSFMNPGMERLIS

In general, inhibition refers to the drop in the measured response relative to a control, in per cent. As to `CCS(=O)(=O)c1ccc(OC)c(Nc2ncc(-c3cccc(-c4ccccc4F)c3)o2)c1`, the inhibition in assay [1] was 0.81%; in assay [2], 1.05%; in assay [3] it was 3.5%; in [4] it was -0.12%; in [5], 2.52%; in [6], -0.13%. Also, the inhibition in [7] was 1.06%; in [8] it was 1.19%; in [9], 1.23%; in assay [10], 1.33%; in assay [11] it was 1.19%; in assay [12], 1.19%. In addition, the inhibition in assay [13] was found to be 1.54%; in assay [14], 0.11%; in assay [15], 3.03%; in [16], 1.57%; in [17] it was 2.1%; in assay [18], 0.93%. Further, the inhibition in assay [19] was 0.98%; in assay [20], -2.02%.

For the molecule `N#Cc1ccc(Oc2nccc(-c3c(-c4ccc(F)cc4)ncn3C3CCNCC3)n2)cc1`, the inhibition is 4.11% in assay [1]; 2.09% in assay [2]; 2.63% in assay [3]; 2.28% in assay [4]; 3.89% in [5]; 0.99% in assay [6]. The inhibition in assay [7] amounted to 3.08%; in [8] it was 5.51%; in assay [9], 8.1%; in assay [10], 4.63%; in assay [11], 5.05%; in assay [12] it was 5.58%. Further, the inhibition came to 5.89% in assay [13]; 2.79% in assay [14]; 2.48% in [15]; 2.19% in [16]; 2.92% in assay [17]; 1.03% in assay [18]. Besides, the inhibition in assay [19] was 2.01%; in assay [20], 2.51%.

(Values after ChEMBL document CHEMBL1961873, “Compounds: GSK PKIS; Assays: Nanosyn kinase panel” (2012).)
